Assay results as given in PubChem BioAssay (NCATS).
Inconclusive results are not listed. Active and inactive are the calls of the source. Unless noted, calls follow the shape of the dose curve; as a rule, active = well fitted curve in the direction sought with a large enough effect; inconclusive = small, poorly fitted or top-dose-only effect, or another doubt; inactive = no such curve, though single readings can be large; an effect the other way counts as inactive or inconclusive.

Legend:
[1] = target: Lysosomal acid glucosylceramidase (Homo sapiens) (UniProt P04062); assay: Glucocerebrosidase-p2 (AID 348; in the data active = potency below about 10 µM; also: potency is read from the fitted curve at half-maximal effect); conditions: purified GBA, blue fluorogenic substrate, 40 min
Sequence of Lysosomal acid glucosylceramidase (Homo sapiens) (P04062 whole entry, looked up): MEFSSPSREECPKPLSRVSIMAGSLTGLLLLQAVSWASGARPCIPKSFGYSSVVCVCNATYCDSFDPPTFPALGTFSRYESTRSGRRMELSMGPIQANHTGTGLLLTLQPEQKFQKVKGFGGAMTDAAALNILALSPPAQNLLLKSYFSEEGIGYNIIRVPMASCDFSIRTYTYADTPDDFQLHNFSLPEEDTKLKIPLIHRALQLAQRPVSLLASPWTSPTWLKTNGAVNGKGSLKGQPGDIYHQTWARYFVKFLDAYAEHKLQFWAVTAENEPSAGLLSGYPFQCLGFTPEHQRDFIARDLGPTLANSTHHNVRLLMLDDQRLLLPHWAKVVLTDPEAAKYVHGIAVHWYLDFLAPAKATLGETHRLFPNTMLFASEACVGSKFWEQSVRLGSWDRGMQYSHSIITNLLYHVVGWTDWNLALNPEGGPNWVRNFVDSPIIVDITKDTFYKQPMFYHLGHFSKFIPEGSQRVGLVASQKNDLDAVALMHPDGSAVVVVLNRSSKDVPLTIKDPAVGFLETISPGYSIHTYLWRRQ
Outline: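 Normal human glucocerebrosidase (0.2 nM) with blue fluorogenic substrate (80 uM final) in citrate/phosphate pH 5.9 with 10mM sodium taurocholate, 0.01% tween-20; 40 min RT, NaOH/glycine stop; fluorescence Ex 365/Em 440; AC50 from a titration from 0.6 nM upwards.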

[2] = AP1 Signaling Pathway (AID 357; active = well fitted curve in either direction with a large enough effect, not every such curve was filed as active;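 also: ME-180 reporter cells stimulated with EGF at its EC50 level; % is scaled to controls: 0 for no effect and ±100 for the full control effect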); conditions: ME-180 AP-1-bla reporter, EGF-induced, beta-lactamase ratio, 5 h; at 7.69 µM (top of the series) unless noted
Outline: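 Read-out was the 460nm/530nm emission ratio (excitation 405nm) after CCF4 loading for 2.5 hours at room temperature. Cells carried an AP-1-driven beta-lactamase reporter, were stimulated with EC50 EGF plus compound for 5 hours, and AC50 values came from titrations.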

[3] = target: Cytochrome P450 1A2 (Homo sapiens) (UniProt P05177); assay: p450-cyp1a2 (AID 410; calls by dose curve; also: potency is read from the fitted curve at half-maximal effect); conditions: recombinant CYP1A2, luciferin-ME demethylation, luminescence; series mostly up to 57 µM
Sequence of Cytochrome P450 1A2 (Homo sapiens) (P05177 whole entry, looked up): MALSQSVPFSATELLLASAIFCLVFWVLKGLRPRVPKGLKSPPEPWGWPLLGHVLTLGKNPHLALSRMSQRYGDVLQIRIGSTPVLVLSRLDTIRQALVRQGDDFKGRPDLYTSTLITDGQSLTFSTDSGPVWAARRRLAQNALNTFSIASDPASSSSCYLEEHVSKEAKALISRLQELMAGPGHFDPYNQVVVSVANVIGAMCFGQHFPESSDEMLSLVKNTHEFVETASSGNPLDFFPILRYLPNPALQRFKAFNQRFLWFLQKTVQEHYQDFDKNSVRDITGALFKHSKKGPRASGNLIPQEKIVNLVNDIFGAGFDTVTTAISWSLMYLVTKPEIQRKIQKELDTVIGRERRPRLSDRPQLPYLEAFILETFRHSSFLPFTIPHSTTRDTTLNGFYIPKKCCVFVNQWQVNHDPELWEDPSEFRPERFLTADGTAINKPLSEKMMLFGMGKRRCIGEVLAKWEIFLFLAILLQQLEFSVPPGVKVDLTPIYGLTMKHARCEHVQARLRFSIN
Outline: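 Read-out is luminescence from luciferin produced by CYP1A2 demethylation of Luciferin-ME (100uM, at Km). Detection reagent stopped the 60 min NADPH-dependent reaction; signals were normalized to 57 uM furafylline.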

[4] = NFAT Signaling Pathway (AID 444; active = well fitted curve in either direction with a large enough effect, not every such curve was filed as active;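 also: carbachol stimulus at about its EC50 of 1 µM final; % is scaled to controls: 0 for no effect and ±100 for the full control effect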); conditions: Jurkat NFAT-bla M1, carbachol, beta-lactamase ratio, 5 h; at 7.69 µM (top of the series) unless noted
Outline: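 Read-out: CCF4 FRET ratio (460 nm/530 nm) after 1 h RT dye loading, used for %activity and AC50 from titration series. Cells: Jurkat NFAT-β-lactamase/M1 line, treated with compound plus 1 uM carbachol for 5 h, 37 °C.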

[5] = Stat Signaling Pathway (AID 446; active = well fitted curve in either direction with a large enough effect, not every such curve was filed as active;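 also: ME-180 cervical cancer cells given 40 pM IL-6 alongside compound; SIE-controlled beta-lactamase reporter measured as 460/530 nm FRET emission ratio; % is scaled to controls: 0 for no effect and ±100 for the full control effect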); conditions: ME-180 (cervical carcinoma) SIE beta-lactamase reporter, IL-6 stimulated, 5 h; at 7.69 µM (top of the series) unless noted
Outline: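 Compound effects on IL-6-induced STAT reporter activity were measured in ME-180 cells. After overnight culture, cells were co-treated with 40 pM IL-6 for 5 hrs before beta-lactamase substrate loading at room temperature.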

[6] = target: Glucocorticoid receptor (Homo sapiens) (UniProt P04150); assay: GR-GFP Redistribution (AID 450;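 active = compounds whose dose series gives a full or clear partial fitted curve of increased nuclear translocation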; also: potency is read from the fitted curve at half-maximal effect); conditions: U2OS GR-GFP nuclear translocation, laser cytometry, 2 h
Sequence of Glucocorticoid receptor (Homo sapiens) (P04150 whole entry, looked up, the tested form may be a part): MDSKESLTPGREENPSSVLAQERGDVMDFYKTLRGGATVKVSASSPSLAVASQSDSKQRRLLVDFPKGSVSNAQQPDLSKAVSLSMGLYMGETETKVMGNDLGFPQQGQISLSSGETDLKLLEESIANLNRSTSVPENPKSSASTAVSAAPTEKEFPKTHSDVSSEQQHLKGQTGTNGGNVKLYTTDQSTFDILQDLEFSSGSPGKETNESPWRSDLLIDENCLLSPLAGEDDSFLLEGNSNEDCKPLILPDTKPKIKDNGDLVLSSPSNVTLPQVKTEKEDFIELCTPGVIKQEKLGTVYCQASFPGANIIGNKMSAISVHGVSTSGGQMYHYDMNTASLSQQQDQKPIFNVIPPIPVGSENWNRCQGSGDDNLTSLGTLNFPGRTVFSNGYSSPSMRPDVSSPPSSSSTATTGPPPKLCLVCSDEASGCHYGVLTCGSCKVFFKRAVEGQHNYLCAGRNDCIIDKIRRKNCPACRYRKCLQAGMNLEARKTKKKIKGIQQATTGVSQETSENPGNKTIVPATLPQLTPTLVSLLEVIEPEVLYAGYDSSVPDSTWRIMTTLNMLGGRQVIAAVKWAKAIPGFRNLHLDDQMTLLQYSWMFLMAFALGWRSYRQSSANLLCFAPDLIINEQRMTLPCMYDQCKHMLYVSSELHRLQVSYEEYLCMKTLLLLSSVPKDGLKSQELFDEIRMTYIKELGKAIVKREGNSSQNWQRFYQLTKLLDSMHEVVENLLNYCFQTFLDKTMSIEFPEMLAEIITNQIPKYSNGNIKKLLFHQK

[7] = target: Glucocorticoid receptor (Homo sapiens) (UniProt P04150); assay: GR-EFC Redistribution (AID 451; calls by dose curve; also: potency is read from the fitted curve at half-maximal effect); conditions: CHO-K1 GR-EFC translocation, beta-gal luminescence, 2 h
Outline: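 Translocation of GR-ED fusion to nuclear EA restores b-gal, read by luminescence after 1 h room-temperature detection. Engineered CHO-K1 biosensor cells, 1,000/well, exposed 2 h at 37 C to titrations up to 46 uM final.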

[8] = target: Mitogen-activated protein kinase 10 (Mus musculus) (UniProt Q61831); assay: JNK3 AlphaScreen Assay (AID 530; active = well fitted curve in either direction with a large enough effect, not every such curve was filed as active;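 also: kinase came from lysate of stimulated human HepG2 cells; signal reports phosphorylation of biotinylated GST-cJun 1-79 at Ser73 with 10 µM ATP; % is scaled to controls: 0 for no effect and ±100 for the full control effect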); conditions: JNK3 lysate, c-Jun phosphorylation; series mostly up to 57.1 µM
Outline: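 Kinase buffer: 20 mM Tris-HCl pH 7.6, 10 mM MgCl2, 1 mM DTT, 0.1 mM Na3VO4, 0.01% Tween-20; ATP 10 uM. Substrate biotin-GST-cJun(1-79), enzyme from activated HepG2 lysates. Detection by Ser73 phospho-antibody AlphaScreen.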

[9] = target: 3',5'-cyclic-AMP phosphodiesterase 4B (Homo sapiens) (UniProt Q07343); assay: qHTS Assay for Inhibitors of PDE-IV (AID 607; active = well fitted activation curve with a large enough effect in the main read-out, with a control signal flat, not every such curve was filed as active; also: % of control where 0% means no effect); conditions: HEK293 ACTOne CNG channel cells, membrane potential fluorescence; series mostly up to 22.9 µM
Sequence of 3',5'-cyclic-AMP phosphodiesterase 4B (Homo sapiens) (Q07343 whole entry, looked up): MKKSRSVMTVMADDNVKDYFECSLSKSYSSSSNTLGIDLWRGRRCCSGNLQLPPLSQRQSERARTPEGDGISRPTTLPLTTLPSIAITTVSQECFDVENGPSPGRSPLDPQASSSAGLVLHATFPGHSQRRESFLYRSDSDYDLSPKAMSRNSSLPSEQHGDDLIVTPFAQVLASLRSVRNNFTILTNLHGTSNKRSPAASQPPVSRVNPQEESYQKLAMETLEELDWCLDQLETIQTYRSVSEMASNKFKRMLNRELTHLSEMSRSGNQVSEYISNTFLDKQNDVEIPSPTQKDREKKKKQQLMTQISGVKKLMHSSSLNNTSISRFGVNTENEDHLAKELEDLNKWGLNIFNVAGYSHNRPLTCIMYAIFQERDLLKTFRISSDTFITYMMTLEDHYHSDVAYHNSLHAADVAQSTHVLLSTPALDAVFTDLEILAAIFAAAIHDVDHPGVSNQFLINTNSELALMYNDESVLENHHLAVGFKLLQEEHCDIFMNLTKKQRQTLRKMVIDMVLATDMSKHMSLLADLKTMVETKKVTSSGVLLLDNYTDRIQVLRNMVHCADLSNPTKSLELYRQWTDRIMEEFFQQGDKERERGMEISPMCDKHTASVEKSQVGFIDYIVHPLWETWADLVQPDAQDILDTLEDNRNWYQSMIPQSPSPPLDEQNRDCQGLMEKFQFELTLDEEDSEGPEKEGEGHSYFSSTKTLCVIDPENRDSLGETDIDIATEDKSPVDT
Outline: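 ACTOne HEK293 cells carry a modified cAMP-gated CNG channel and express endogenous PDE4; plated 1000 cells/well, compounds up to 22.9 uM final. Membrane-potential dye fluorescence (ex 535/em 590) was read; parental cells received 10 uM forskolin + 100 uM RO 20-1724.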

[10] = target: Cytochrome P450 3A4 (Homo sapiens) (UniProt P08684); assay: qHTS Assay for Activators of Cytochrome P450 3A4 (AID 885); conditions: recombinant CYP3A4, Luciferin-PPXE luminescence, 60 min; series mostly up to 57.1 µM; also: nearly all actives have a fitted effect of over 65% in size
Sequence of Cytochrome P450 3A4 (Homo sapiens) (P08684 whole entry, looked up): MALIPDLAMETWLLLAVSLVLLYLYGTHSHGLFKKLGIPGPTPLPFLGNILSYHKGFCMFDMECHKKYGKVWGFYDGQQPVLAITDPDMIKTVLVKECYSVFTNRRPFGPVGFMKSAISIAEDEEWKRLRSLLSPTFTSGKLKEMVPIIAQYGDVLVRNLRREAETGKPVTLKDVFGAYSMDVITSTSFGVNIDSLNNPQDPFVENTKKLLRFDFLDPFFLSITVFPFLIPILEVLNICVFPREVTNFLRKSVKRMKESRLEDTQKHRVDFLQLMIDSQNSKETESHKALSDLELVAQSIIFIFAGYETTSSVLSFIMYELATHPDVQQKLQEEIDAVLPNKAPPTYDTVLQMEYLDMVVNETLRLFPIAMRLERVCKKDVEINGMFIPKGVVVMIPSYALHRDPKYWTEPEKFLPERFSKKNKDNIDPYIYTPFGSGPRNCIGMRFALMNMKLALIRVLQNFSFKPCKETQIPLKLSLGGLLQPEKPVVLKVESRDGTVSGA
Outline: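 CYP3A4 activity: Luciferin-PPXE O-dealkylation, 25uM substrate, 200mM KPO4, RT throughout. Read-out is luciferase luminescence; higher values reflect activation.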

[11] = Confirmation and Secondary Assay for Modulators of Hemoglobin Beta Chain Splicing at IVS2 654 locus (AID 910); conditions: HeLa EGFP-654 splicing reporter, GFP fluorescence, 48 h; series mostly up to 38.3 µM;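 also: HeLa cells stably carrying EGFP split by mutant beta-globin IVS2-654 intron; per-well total GFP intensity by laser scanning cytometry after 2-day treatment; % of control where 0% means no effect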
Outline: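 Readout: per-well total peak green fluorescence (488 nm ex, 500–520 nm em) from objects 5–250 µm, reflecting correct splicing of an EGFP-654 reporter. Compounds were applied for 2 days at 37 °C to overnight-plated HeLa EGFP-654 cells; controls were DMSO and 500 nM IVS2-654 PNA.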

[12] = Confirmation and Secondary Assay for Modulators of Hemoglobin Beta Chain Splicing at IVS2 705 locus (AID 930); conditions: HeLa EGFP-705 splicing reporter, GFP fluorescence, 48 h; series mostly up to 38.3 µM;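 also: HeLa cells stably expressing the EGFP-705 splicing reporter; GFP fluorescence per well restored by corrected splicing of the IVS2-705 intron in EGFP; % of control where 0% means no effect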
Outline: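 Stable HeLa line with EGFP disrupted by mutant beta-globin intron 2 (705). Overnight attachment, then 2 days of compound at 37C, 5% CO2. Signal: peak GFP intensity summed over objects 5-250 µm.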

[13] = qHTS Assay for Lipid Storage Modulators (AID 1519; calls by dose curve); conditions: Drosophila S3 cells, BODIPY lipid droplet/cell ratio, laser cytometry, cells loaded with oleic acid; for activity change, negative = inhibition: at 57.5 µM (top of the series)
Outline: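 Cells seeded at 5,000 per well were treated with compounds over a concentration series and loaded with oleic acid (400 uM, as added). Lipid droplet fluorescence (488 nm excitation, 500-530 nm channel) was read by laser-scanning cytometry and normalized to 20 uM Triacsin C.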

[14] = target: Ubiquitin carboxyl-terminal hydrolase 1 (Homo sapiens) (UniProt O94782); assay: Inhibitors of USP1/UAF1: Pilot qHTS (AID 504865); conditions: purified USP1/UAF1, Ub-rhodamine cleavage fluorescence; series mostly up to 54.9 µM; also: nearly all actives have a fitted effect of over 35% in size; also: potency is read from the fitted curve at half-maximal effect
Sequence of Ubiquitin carboxyl-terminal hydrolase 1 (Homo sapiens) (O94782 whole entry, looked up): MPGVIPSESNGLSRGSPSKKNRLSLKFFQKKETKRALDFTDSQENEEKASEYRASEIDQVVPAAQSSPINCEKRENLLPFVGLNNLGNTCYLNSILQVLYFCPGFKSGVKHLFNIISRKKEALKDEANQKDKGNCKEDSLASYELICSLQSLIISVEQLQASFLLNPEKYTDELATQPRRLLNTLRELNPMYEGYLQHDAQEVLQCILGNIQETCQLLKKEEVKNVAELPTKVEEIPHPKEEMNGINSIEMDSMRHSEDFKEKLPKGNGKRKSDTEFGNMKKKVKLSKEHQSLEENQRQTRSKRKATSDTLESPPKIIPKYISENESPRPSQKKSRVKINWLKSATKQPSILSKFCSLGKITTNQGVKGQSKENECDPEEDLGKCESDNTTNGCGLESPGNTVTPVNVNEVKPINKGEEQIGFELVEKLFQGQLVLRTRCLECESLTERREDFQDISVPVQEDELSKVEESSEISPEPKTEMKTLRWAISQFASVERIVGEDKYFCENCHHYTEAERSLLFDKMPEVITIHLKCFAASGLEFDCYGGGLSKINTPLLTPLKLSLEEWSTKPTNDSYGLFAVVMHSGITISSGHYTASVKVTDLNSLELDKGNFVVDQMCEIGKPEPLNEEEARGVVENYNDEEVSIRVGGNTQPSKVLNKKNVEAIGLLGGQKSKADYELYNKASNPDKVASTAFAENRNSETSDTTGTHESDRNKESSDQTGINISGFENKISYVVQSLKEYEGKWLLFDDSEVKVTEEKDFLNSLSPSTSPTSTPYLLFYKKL
Outline: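 Enzyme-free wells gave the negative control, while test wells held 1nM USP1/UAF1 preincubated with compound for 15 min at room temperature. Ub-Rho at 150nM final started the reaction, and fluorescence at 480/540 nm was recorded kinetically.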

[15] = Primary qHTS for small molecule stabilizers of the endoplasmic reticulum resident proteome: Secreted ER Calcium Modulated Protein (SERCaMP) assay (AID 1508630); conditions: SH-SY5Y GLuc-SERCaMP (Gaussia luciferase released on ER calcium loss) secretion, thapsigargin, luminescence; series mostly up to 38.4 µM; also: % is scaled to controls: 0 for no effect and ±100 for the full control effect
Outline: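 The SH-SY5Y reporter protocol was run at 3 concentrations up to 38.3 uM (primary) or 11 concentrations (follow-up): 16 h compound, 100 nM thapsigargin for 4 h, then extracellular luciferase luminescence.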

[16] = target: Cytochrome P450 3A4 (Homo sapiens) (UniProt P08684); assay: qHTS Assay for Inhibitors and Substrates of Cytochrome P450 3A4 (AID 884); conditions: recombinant CYP3A4, Luciferin-PPXE luminescence; series mostly up to 57.1 µM; also: potency is read from the fitted curve at half-maximal effect; nearly all actives have a fitted effect of over 50% in size
Outline: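 Luminescent readout of luciferin produced by CYP3A4 (20 nM) dealkylation of Luciferin-PPXE, 25 uM (its KM). NADPH-driven reaction ran 60 min at RT after 10 min compound preincubation; data scaled to 57 uM ketoconazole as 100% inhibition.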

[17] = measured here: cell count channel max response
[18] = measured here: lipid channel max response

N#Cc1cccc(-c2cc(NCc3cccs3)ncn2)c1
-10.9%: max response [13, 18]
-10.3%: max response [13, 17]
active: Potency [3] 0.794 µM
inactive: Potency [1] > 11.4 µM | activity change, negative = inhibition [2] -6.14% | activity change, negative = inhibition [4] 12.6% | activity, negative = inhibition [5] -3.35% | Potency [6] > 46 µM | Potency [7] > 46 µM | outcome [8] | Potency [9] | Potency [10] | outcome [11] | outcome [12] | activity change, negative = inhibition [13] 3.14% | Potency [14] | Potency [15]

CN(C)Cc1ccccc1-c1nccc(N(C)C)n1
active: Potency [3] 12.6 µM
7.89%: max response [13, 18]
inactive: Potency [1] > 11.4 µM | activity change, negative = inhibition [2] 23.3% | activity change, negative = inhibition [4] -0.313% | activity, negative = inhibition [5] 10.1% | Potency [6] > 46 µM | Potency [7] > 46 µM | outcome [8] | Potency [9] | Potency [10] | outcome [11] | outcome [12] | activity change, negative = inhibition [13] 2.35% | Potency [14] | Potency [15]
4.56%: max response [13, 17]

c1cncc(CNc2nc(-c3ccoc3)nc3ccccc23)c1
2.22%: max response [13, 17]
active: Potency [3] 0.398 µM | Potency [16] 7.94 µM | Potency [14] 44.7 µM
16.5%: max response [13, 18]
inactive: Potency [1] > 11.4 µM | activity change, negative = inhibition [2] 1.41% | activity change, negative = inhibition [4] -9.01% | activity, negative = inhibition [5] -4.87% | Potency [6] > 46 µM | Potency [7] > 46 µM | outcome [8] | Potency [10] | outcome [11] | outcome [12] | activity change, negative = inhibition [13] 12.2% | Potency [15]
